Assay outcomes as filed in PubChem.
Shiga inhibitor: inhibitors of Shiga toxin in Vero cells. 290,000 compounds, 9.2% hits. inhibition, % at 38.7 µM. Vero cells, Shiga toxin protein synthesis inhibition reporter; in the data active = inhibition mostly above about 28%, no sharp cut-off; inactive = mostly below about 43%; note: 0% is about no effect
NS1 function inh: influenza NS1 inhibition. 270,000 compounds, 0.4% hits. Potency, µM (series often up to 46.1 µM), without a hit: top-dose activity, positive = more growth; calls by dose curve; note: potency is the fitted concentration of half-maximal effect; actives are rising curves; nearly all actives have a fitted effect of over 50% in size
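Growth recovery, yeast-based: influenza A NS1 expressed in S. cerevisiae causes slow growth, and suppressors are detected by OD600. The parent strain without NS1 is used as positive control.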
LmPK inhibitor: LmPK (Leishmania mexicana) enzyme inhibition | Q27686 | purified LmPK, Kinase-Glo ATP luminescence, 1 h | Potency, µM (highest dose often 57.5 µM), for inactives: at the highest dose activity change, negative = inhibition, most hits filed as inhibitors | 290,000 compounds, 0.37% hits | AID 1721; note: potency is the fitted concentration of half-maximal effect; % is set by controls: 0 for no effect and ±100 for the full control effect
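Kinase-Glo luminescence read after 1 h RT reaction of 0.1 nM LmPK with 0.5 mM PEP and 0.1 mM ADP. Activity scaled between uninhibited and enzyme-free controls.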
CHX counter-1: counter-screen for Shiga toxin inhibitors: cycloheximide protein synthesis inhibition; cell reporter, cycloheximide protein synthesis inhibition counterscreen; max response, %; 300,000 compounds, 12% hits; AID 2314; in the data active = max response mostly above about 13%, no sharp cut-off; inactive = mostly below about 14%; note: read at 38.3 µM for the half of the compounds with a filed dose; 0% is about no effect
FBPA Giardia inh: inhibitors of Giardia lamblia fructose-1,6-bisphosphate aldolase; AID 2451; purified Giardia FBPA; 290,000 compounds, 0.71% hits; Potency, µM (top dose mostly 59.6 µM), without a hit: at the highest dose activity, negative = inhibition, usual class: inhibitors; note: potency is the fitted concentration of half-maximal effect; % is set by controls: 0 for no effect and ±100 for the full control effect; nearly all actives have a fitted effect of over 55% in size
Target sequence (A8B2U2 whole entry, looked up): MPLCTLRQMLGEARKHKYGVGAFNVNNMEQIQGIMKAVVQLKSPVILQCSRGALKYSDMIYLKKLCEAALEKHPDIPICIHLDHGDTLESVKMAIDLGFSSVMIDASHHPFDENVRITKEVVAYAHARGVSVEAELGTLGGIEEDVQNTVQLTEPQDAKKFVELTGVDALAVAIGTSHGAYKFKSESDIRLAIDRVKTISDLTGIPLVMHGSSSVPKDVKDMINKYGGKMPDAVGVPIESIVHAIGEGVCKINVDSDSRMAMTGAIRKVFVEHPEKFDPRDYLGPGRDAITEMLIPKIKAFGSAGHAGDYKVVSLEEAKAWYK
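Giardia FBPA (40 nM reagent) was preincubated 10 min at RT with compound (up to 57.5 uM final), then substrate plus GAPDH/TPI/NAD/arsenate coupling system with diaphorase/resazurin was added; resorufin fluorescence (525/598 nm) was read after 20 min.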
CHX counter-2: protein synthesis counter-screen activity for Shiga toxin hits | shares compounds with Shiga inhibitor | Cycloheximide counterscreen, protein synthesis reporter, Shiga toxin assay | Potency, µM (titrated, usually from 38.3 µM), for the others: top-dose activity (activation), usual class: activators | 510 compounds, 3% hits; calls by dose curve; note: potency is the fitted concentration of half-maximal effect; 0% is about no effect
An asterisk follows results filed as active; [ ] = another dose, or the depositor's remark. Most compounds without a hit are left out; they make up all but 14% or so of the library. Unless noted, calls come from the whole dose curve; as a rule, active = well fitted curve in the direction sought with a large enough effect; inconclusive = small, poorly fitted or top-dose-only effect, or another doubt; inactive = no such curve, though single readings can be large; an effect the other way counts as inactive or inconclusive.

N#Cc1cc2c(nc1SCC(=O)Nc1cc(Cl)ccc1Cl)C1CCN2CC1 was read as Shiga inhibitor 48*, NS1 function inh 0%, LmPK inhibitor 7%, CHX counter-1 -2, FBPA Giardia inh -3% and CHX counter-2 inconclusive.
For CC(C)=C[C@H]1[C@@H](COC(=O)c2ccccc2Cl)C1(C)C the results were NS1 function inh -8%.
`Cc1ccc(OCC(=O)NNC(=O)CCC(=O)Nc2ccc(C)cc2C)cc1` gave Shiga inhibitor 35*, NS1 function inh -13%, LmPK inhibitor 6%, CHX counter-1 -2, FBPA Giardia inh 7% and CHX counter-2 -1%.
For CS(=O)(=O)Nc1ccc(C2=NN(S(=O)(=O)c3ccccc3)C(c3cccs3)C2)cc1 (centres undefined) the results were Shiga inhibitor 14, LmPK inhibitor -2%[11.5 µM], CHX counter-1 -9 and FBPA Giardia inh -1%.
For CCN1CCN(Cc2nnc(-c3ccc(C)cc3)o2)CC1 the results were Shiga inhibitor 43*, NS1 function inh 5%, LmPK inhibitor 2%, CHX counter-1 5, FBPA Giardia inh 6% and CHX counter-2 -1%.
For CC(C)c1ccc(NC(=O)N2CCCC2C(=O)Nc2ccc(-n3cnnn3)cc2)cc1 (centres undefined) the results were Shiga inhibitor 29*, NS1 function inh -3%, LmPK inhibitor 0%, CHX counter-1 14, FBPA Giardia inh -6% and CHX counter-2 2%.
CN(CC(=O)N1CCN(Cc2ccccc2)CC1)S(=O)(=O)c1ccc(F)cc1 was read as Shiga inhibitor 2, NS1 function inh -12%, LmPK inhibitor 4%, CHX counter-1 1 and FBPA Giardia inh 4%.
COc1ccc(C(=O)CC(=O)C(=O)Nc2ccc(C)cc2Cl)cc1 was read as Shiga inhibitor 22*, NS1 function inh 3%, LmPK inhibitor 2%, CHX counter-1 9, FBPA Giardia inh -22% and CHX counter-2 -2%.
Screening O=C(/C=C/c1ccccc1[N+](=O)[O-])NCCCN1CCCC1=O returned Shiga inhibitor -19, NS1 function inh 1%, LmPK inhibitor -12% and CHX counter-1 17.
For COc1ccc(CC(=O)OCC(=O)Nc2ccc(C(=O)Nc3ccc(OC)cc3)cc2)cc1 the results were Shiga inhibitor 15, NS1 function inh 8%, LmPK inhibitor 1%, CHX counter-1 -1 and FBPA Giardia inh 0%.
`O=C(NC1CCCC1)c1cc(Cl)ccc1[N+](=O)[O-]` gave Shiga inhibitor 27*, NS1 function inh 4%, LmPK inhibitor 2%, CHX counter-1 14, FBPA Giardia inh 6% and CHX counter-2 -4%.
Screening Cn1ncc(Cl)c1C(=O)Nc1ccc(Cl)cn1 returned Shiga inhibitor 45*, NS1 function inh 1%, LmPK inhibitor -3%, CHX counter-1 15, FBPA Giardia inh 2% and CHX counter-2 inconclusive.
`C/C(CC(=O)NC12CC3CC(CC(C3)C1)C2)=N\NC(=O)c1ccc(F)cc1` gave Shiga inhibitor 34, NS1 function inh 6%, LmPK inhibitor 13%, CHX counter-1 13 and FBPA Giardia inh -7%.
`Cc1csc(SCC(=O)Nc2ncc(Cl)c(C)c2Cl)n1` gave Shiga inhibitor 21*, NS1 function inh -3%, LmPK inhibitor 5%, CHX counter-1 9, FBPA Giardia inh 12% and CHX counter-2 1%.
COc1cc(C2C(C(=O)Nc3ccccc3C)=C(C)Nc3nc(SCc4cc(C)ccc4C)nn32)ccc1O (centres undefined) was read as Shiga inhibitor -8 and CHX counter-1 -7.
`COc1ccc(C(=O)Nc2cccc(C(=O)N3CCN(C)CC3)c2)cc1` gave Shiga inhibitor 37*, NS1 function inh 1%, LmPK inhibitor 1%, CHX counter-1 15, FBPA Giardia inh -1% and CHX counter-2 1%.
COC(=O)N1CCC[C@@]2(CCN(c3ccncc3)C2)C1 was read as FBPA Giardia inh 2%.
Screening O=C(NCCc1ccccc1)C(c1ccc(F)cc1)N(C(=O)c1csnn1)C1CC1 (centres undefined) returned Shiga inhibitor 11, NS1 function inh 12%, LmPK inhibitor 0%, CHX counter-1 1 and FBPA Giardia inh -2%.
`C[C@H]1Cc2c(-c3ccccc3)nc3c(c2CO1)CN(C(=O)NCCc1c[nH]c2ccccc12)CC3` gave LmPK inhibitor -4%[11.5 µM] and FBPA Giardia inh 0%[12.9 µM].
For Cc1cccn2cc(-c3cccc(S(=O)(=O)N4CC(C)OC(C)C4)c3)nc12 (centres undefined) the results were Shiga inhibitor 28*, NS1 function inh -43%, LmPK inhibitor 3%, CHX counter-1 -1 and CHX counter-2 -1%.
O=C(Nc1ccccc1)c1ccc(S(=O)(=O)N2CCOCC2)cc1 was read as Shiga inhibitor 53*, NS1 function inh -2%, LmPK inhibitor 3%, CHX counter-1 5, FBPA Giardia inh 7% and CHX counter-2 4%.
`CCCNC(=O)c1ccc2snnc2c1` gave Shiga inhibitor 29*, NS1 function inh 2%, LmPK inhibitor 0%, CHX counter-1 5, FBPA Giardia inh 7% and CHX counter-2 -2%.
`COC(=O)[C@@]1(Cc2ccc(F)cc2)[C@H]2c3cc(C(=O)N4CCCC4)n(CCN4CNCC4=O)c3C[C@H]2CN1C(=O)c1ccccc1` gave FBPA Giardia inh -3%.
`Cc1ccc(N(C)S(=O)(=O)c2cc3c(cc2C)NC(=O)CO3)cc1` gave Shiga inhibitor -6, NS1 function inh -8%, LmPK inhibitor -1%, CHX counter-1 -1 and FBPA Giardia inh 8%.
Screening COc1cccc(CC2(CO)CCN(S(=O)(=O)c3ccc(OC)cc3OC)CC2)c1 returned Shiga inhibitor -32, NS1 function inh -7%, LmPK inhibitor 0%, CHX counter-1 2 and FBPA Giardia inh 3%.
Screening Cc1[nH]c2ccccc2c1/C=N/Nc1ccccn1 returned Shiga inhibitor 49, NS1 function inh -27%, LmPK inhibitor 1%, CHX counter-1 15 and FBPA Giardia inh -3%.
Screening C=C1CCC(O)C/C1=C/C=C1\CCC[C@]2(C)[C@@H]([C@H](C)CCCC(C)C)CC[C@@H]12 (some centres undefined) returned Shiga inhibitor 65*, CHX counter-1 9, FBPA Giardia inh 0% and CHX counter-2 0%.
For Cc1cc(C)n(-c2cc(N3CCOCC3)ncn2)n1 the results were Shiga inhibitor 31*, NS1 function inh -1%, LmPK inhibitor 1%, CHX counter-1 -2, FBPA Giardia inh -2% and CHX counter-2 -4%.
Screening COc1cc(-n2nnnc2SC)c(OC)cc1Cl returned Shiga inhibitor 47*, NS1 function inh 2%, LmPK inhibitor 1%, CHX counter-1 10, FBPA Giardia inh 6% and CHX counter-2 -1%.
